Rows were chosen to be rich in hits. Some 2.5% of all compounds tested hit in one or more screens of this group.
V-ATPase pH – alters yeast V-ATPase proton transport; S. cerevisiae, pHLuorin cytosolic pH fluorescence; response, % at 10 µM; 350,000 tested, 0.37% active; in the data active = response mostly above about 7.3%, no sharp cut-off; inactive = mostly below about 5.4%; also: actives read high
Efflux pump inh – inhibitors of Candida antifungal efflux pumps expressed in yeast; S. cerevisiae Candida pump triplex, Nile Red efflux; inhibition, % at 10 µM; 330,000 tested, 0.44% active; AID 485275;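 active = plate passing quality check with inhibition over a set limit, or well fluorescence over plate mean plus 4 SD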;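 also: Nile Red retained in pooled yeast measured as flow cytometry median fluorescence; 0% = buffer negative control and 100% = Enniatin B positive control; higher means more Nile Red kept so more efflux inhibition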
Mot1-301 SUMO – blocks SUMOylation pathway, rescuing yeast Mot1-301 growth. S. cerevisiae Mot1-301 growth rescue, ATP luminescence, 38.5C; percent above DMSO median, 100 means doubled. growth rescue, % at 18.8 µM. 320,000 tested, 1% active. AID 2716;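 active = every valid replicate shows activation above 250% relative to neutral control wells; inactive = the rest, any valid replicate at or below 250%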;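 also: OY570 slx delta 5 strain wells were the positive control but not used for scaling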
ATG4B inhibitor – ATG4B (human) cysteine protease inhibition. Q9Y4P1. 340,000 tested, 0.51% active. inhibition, % at 8.33 µM. ATG4B cleavage of LC3-PLA2, NBD-HPC fluorescence, 1 h; in the data active = inhibition above about 40%
Target sequence (Q9Y4P1 whole entry, looked up): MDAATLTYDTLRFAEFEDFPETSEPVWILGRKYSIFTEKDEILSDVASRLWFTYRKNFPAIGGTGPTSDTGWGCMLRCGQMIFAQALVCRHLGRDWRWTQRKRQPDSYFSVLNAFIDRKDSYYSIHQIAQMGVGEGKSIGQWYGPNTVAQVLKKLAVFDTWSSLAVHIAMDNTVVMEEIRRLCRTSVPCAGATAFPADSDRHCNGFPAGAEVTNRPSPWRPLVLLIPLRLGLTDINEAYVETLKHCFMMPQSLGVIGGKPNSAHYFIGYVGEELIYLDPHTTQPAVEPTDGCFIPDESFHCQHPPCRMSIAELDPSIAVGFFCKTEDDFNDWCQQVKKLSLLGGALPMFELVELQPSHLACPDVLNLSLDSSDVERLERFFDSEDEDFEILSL
AI-2 QS mod – modulators of Vibrio harveyi AI-2 quorum sensing system; Vibrio harveyi JMH597 AI-2 luminescence/OD600 ratio, 9 h; hits give low values; strain lacks LuxN and CqsS sensors; 0 = neutral-control median; activity change, % at 7.5 µM; 300,000 tested, 0.4% active; AID 2094; in the data active = activity change below about -75%, passing the limit was not always enough;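 also: luminescence divided by OD600 gain over 9 h not by final OD600 alone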
The depositor's hits bear a star.

Results for CC(O)(CS(=O)(=O)Cc1ccccc1)c1ccc(Cl)cc1 (stereo not given) ?
V-ATPase pH: 2; Efflux pump inh: 0; Mot1-301 SUMO: -12; ATG4B inhibitor: -1; AI-2 QS mod: 8

Results for NC(=O)c1ccccc1NC(=O)c1ccc2ccccc2c1 ?
V-ATPase pH: 0; Efflux pump inh: 0; Mot1-301 SUMO: -8; ATG4B inhibitor: -8; AI-2 QS mod: 10

What do the screens show for `O=c1cc(CSc2nc(NCc3ccc(Cl)cc3)c3ccccc3n2)nc2ccc(Cl)cn12`?
V-ATPase pH: -59; ATG4B inhibitor: -1

How did O=C(C(=O)c1ccc(O)cc1)c1ccccc1 do in these assays?
V-ATPase pH: 0; Efflux pump inh: 0; Mot1-301 SUMO: 356*; ATG4B inhibitor: -3; AI-2 QS mod: -3

Results for O=S(=O)(c1cccc(-c2n[nH]c(=S)n2C2CCCC2)c1)N1CCOCC1 ?
V-ATPase pH: 5; Efflux pump inh: 0; Mot1-301 SUMO: 10; ATG4B inhibitor: -3; AI-2 QS mod: 8

How did Cc1cc(C)c2c(C)[nH]nc2n1 do in these assays?
V-ATPase pH: -5; Efflux pump inh: 0; Mot1-301 SUMO: 200; ATG4B inhibitor: -6; AI-2 QS mod: 6

How did c1ccc(CN2CCOCC2)cc1 do in these assays?
V-ATPase pH: 3; Efflux pump inh: 0; Mot1-301 SUMO: 9; ATG4B inhibitor: -5; AI-2 QS mod: 7

What do the screens show for `O=C(O)CC1(CC(=O)Nc2ccc3c(c2)OCCCO3)CCCCC1`?
V-ATPase pH: 1; Efflux pump inh: 0; Mot1-301 SUMO: 7; ATG4B inhibitor: 2; AI-2 QS mod: 17

What do the screens show for `CCCCNC(=O)c1ccc(C)c(NC(=O)C2=C(C)OCCS2)c1`?
V-ATPase pH: 3; Efflux pump inh: 0; Mot1-301 SUMO: 364; ATG4B inhibitor: 6; AI-2 QS mod: 19

What do the screens show for `COc1ccc(CN2CCCC(CO)(Cc3cccc(Cl)c3)C2)cc1OC` (stereo not given)?
V-ATPase pH: 0; Efflux pump inh: 0; Mot1-301 SUMO: -13; ATG4B inhibitor: 11; AI-2 QS mod: 12

What do the screens show for `CCOc1ccc(S(=O)(=O)c2c[nH]c3ccccc3c2=O)cc1`?
V-ATPase pH: 0; Efflux pump inh: 0; Mot1-301 SUMO: -10; ATG4B inhibitor: 10; AI-2 QS mod: -85*

Results for CC(C)(C)[C@@H]1COC(=O)[C@H](Cc2ccc(F)cc2)CC/C=C\C[C@@H](CC(=O)N(CCO)Cc2ccccc2)C(=O)N1 ?
V-ATPase pH: 2; Efflux pump inh: 0; Mot1-301 SUMO: -6; ATG4B inhibitor: -17

Results for O=C(CSC(=O)c1ccccc1)Nc1ccccc1F ?
V-ATPase pH: 3; Efflux pump inh: 0; Mot1-301 SUMO: 131; ATG4B inhibitor: -2

What do the screens show for `Cc1csc(SCC(=O)Nc2nc(-c3ccccc3)cs2)n1`?
V-ATPase pH: 8; Efflux pump inh: 0; Mot1-301 SUMO: 104; ATG4B inhibitor: -1; AI-2 QS mod: 2

Results for CCN(CC)C(=O)C1=C(C)N(CCCOC)C(=O)C(CC(=O)NCCc2ccccn2)C1 (stereo not given) ?
V-ATPase pH: -1

How did Cc1cc2nc(N3C(=O)CNC3=S)sc2cc1C do in these assays?
V-ATPase pH: 2; Efflux pump inh: 0; Mot1-301 SUMO: -15; ATG4B inhibitor: 3; AI-2 QS mod: 13

What do the screens show for `Clc1ccc2nc(SCc3nnc(-c4ccccc4)o3)[nH]c2c1`?
V-ATPase pH: 0; Efflux pump inh: 0; Mot1-301 SUMO: 650*; ATG4B inhibitor: -7; AI-2 QS mod: -50

How did CCOc1ccc(CN2CCC(n3nccc3NC(=O)c3ccccc3OC)CC2)cc1 do in these assays?
V-ATPase pH: 3; Efflux pump inh: 0; Mot1-301 SUMO: 5; ATG4B inhibitor: -6; AI-2 QS mod: 23

What do the screens show for `CCOc1ccccc1Nc1nnc(SCC(=O)Nc2cccc(S(=O)(=O)NC3=NCCCCC3)c2)s1`?
V-ATPase pH: 0; Efflux pump inh: -3; Mot1-301 SUMO: 677*; ATG4B inhibitor: -5; AI-2 QS mod: 21

What do the screens show for `C#CCOCCOCCOCCNc1nc(N2CCN(C(=O)CCCCCCCCCCNC(=O)[C@H](CCCCN)n3cc(C[C@@H](C)CC)nn3)CC2)nc(N2CCN(C(=O)CCCCCCCCCCNC(=O)[C@@H]([C@H](C)O)n3cc(C)nn3)CC2)n1`?
V-ATPase pH: -5; Efflux pump inh: 0; Mot1-301 SUMO: 140; ATG4B inhibitor: 53*

What do the screens show for `CCC1CCCCN1CCNC(=O)CNS(=O)(=O)c1ccc2nc(C)sc2c1` (stereo not given)?
V-ATPase pH: 2; Efflux pump inh: 0; Mot1-301 SUMO: 315*; ATG4B inhibitor: 8; AI-2 QS mod: 9

Results for O=C(CC1CC2CCC1C2)OCC(=O)c1c[nH]c2ccccc12 (stereo not given) ?
V-ATPase pH: -3; Efflux pump inh: 0; Mot1-301 SUMO: -11; ATG4B inhibitor: -8; AI-2 QS mod: -84*

Results for Cc1csc(=O)n1CC(=O)Nc1nc2ccccc2s1 ?
V-ATPase pH: 1; Efflux pump inh: 0; Mot1-301 SUMO: 321*; ATG4B inhibitor: -9

How did CCS(=O)(=O)c1ccc(O)c(NC(=O)/C=C/c2ccccc2)c1 do in these assays?
V-ATPase pH: 6; Efflux pump inh: 0; ATG4B inhibitor: 6; AI-2 QS mod: -91*

How did Cn1c(-c2ccccc2)cnc1NCc1ccc(-c2ccccc2)cc1 do in these assays?
V-ATPase pH: -2; Efflux pump inh: 0; Mot1-301 SUMO: 383*; ATG4B inhibitor: -5; AI-2 QS mod: 14

Results for COc1cc(OC)cc(C(=O)NCC(C)NC(=O)c2cc(OC)cc(OC)c2)c1 (stereo not given) ?
V-ATPase pH: -5; Efflux pump inh: 0; Mot1-301 SUMO: -8; ATG4B inhibitor: -8; AI-2 QS mod: 11

How did O=Nc1c(O)c2ccccc2c2ccccc12 do in these assays?
V-ATPase pH: -3; Efflux pump inh: 0; Mot1-301 SUMO: 664*; ATG4B inhibitor: -12; AI-2 QS mod: -36

What do the screens show for `O=C(CSc1ccccc1)Nc1cccnc1`?
V-ATPase pH: 14*; Efflux pump inh: 0; Mot1-301 SUMO: -5; ATG4B inhibitor: -3; AI-2 QS mod: 15

Results for O=C(Cc1ccccc1)N/N=C/c1cccnc1 ?
V-ATPase pH: -3; Efflux pump inh: 0; Mot1-301 SUMO: 313*; ATG4B inhibitor: 2; AI-2 QS mod: 6

What do the screens show for `C=C1C(C(=O)N2CCN(C)CC2)C1C(=O)N1CCN(C)CC1` (stereo not given)?
V-ATPase pH: 13*; Efflux pump inh: 0; Mot1-301 SUMO: -16; ATG4B inhibitor: -1; AI-2 QS mod: 8

How did COc1ccc(CNC(=O)c2cccs2)cc1 do in these assays?
V-ATPase pH: -5; Efflux pump inh: 0; Mot1-301 SUMO: 334*; ATG4B inhibitor: -2; AI-2 QS mod: 12

Source: PubChem BioAssay
